Measured values reported in PubChem BioAssay (NCATS).
Records with an inconclusive call do not appear. Entries that show only a call come without a potency. Calls of active or inactive are those of the source. Unless noted, the call rests on the fitted dose curve; in most records, active means well fitted curve in the direction sought with a large enough effect; inconclusive means small, poorly fitted or top-dose-only effect, or another doubt; inactive means no such curve, though single readings can be large; an effect the other way counts as inactive or inconclusive.

How the values were obtained:
AA1029 = test: qHTS profiling for inhibitors of Plasmodium falciparum proliferation (AID 504749); further: nearly all actives have a fitted effect of over 60% in size; further: potency means the concentration at half of the fitted maximal effect; conditions: P. falciparum in erythrocytes, SYBR Green DNA, 72 h; series mostly up to 12.8 µM
In short: (§1)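 P. falciparum-infected erythrocytes (0.3% parasitemia, 2.5% hematocrit final) were exposed to compounds for 72 h at 37 C in 5% CO2, then lysed with SYBR Green buffer overnight at room temperature; parasite DNA fluorescence was normalized to artemisinin and DMSO controls.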

CP185 = test: as above; conditions: P. falciparum in erythrocytes, SYBR Green DNA, 72 h; series mostly up to 12.8 µM
In short: as §1

CP192 = test: as above; conditions: P. falciparum in erythrocytes, SYBR Green DNA, 72 h; series mostly up to 12.8 µM
In short: as §1

CP194 = test: as above; conditions: P. falciparum in erythrocytes, SYBR Green DNA, 72 h; series mostly up to 12.8 µM
In short: as §1

CP211 = test: as above; conditions: P. falciparum in erythrocytes, SYBR Green DNA, 72 h; series mostly up to 12.8 µM
In short: as §1

CP247 = test: as above; conditions: P. falciparum in erythrocytes, SYBR Green DNA, 72 h; series mostly up to 12.8 µM
In short: as §1

CP256 = test: as above; conditions: P. falciparum in erythrocytes, SYBR Green DNA, 72 h; series mostly up to 12.8 µM
In short: as §1

CP260 = test: as above; conditions: P. falciparum in erythrocytes, SYBR Green DNA, 72 h; series mostly up to 12.8 µM
In short: as §1

CP265 = test: as above; conditions: P. falciparum in erythrocytes, SYBR Green DNA, 72 h; series mostly up to 12.8 µM
In short: as §1

CP291 = test: as above; conditions: P. falciparum in erythrocytes, SYBR Green DNA, 72 h; series mostly up to 12.8 µM
In short: as §1

CP297 = test: as above; conditions: P. falciparum in erythrocytes, SYBR Green DNA, 72 h; series mostly up to 12.8 µM
In short: as §1

ICS = test: as above; conditions: P. falciparum in erythrocytes, SYBR Green DNA, 72 h; series mostly up to 12.8 µM
In short: as §1

P93_24 = test: as above; conditions: P. falciparum in erythrocytes, SYBR Green DNA, 72 h; series mostly up to 12.8 µM
In short: as §1

P94_40 = test: as above; conditions: P. falciparum in erythrocytes, SYBR Green DNA, 72 h; series mostly up to 12.8 µM
In short: as §1

PAD = test: as above; conditions: P. falciparum in erythrocytes, SYBR Green DNA, 72 h; series mostly up to 12.8 µM
In short: as §1

PC26 = test: as above; conditions: P. falciparum in erythrocytes, SYBR Green DNA, 72 h; series mostly up to 12.8 µM
In short: as §1

TAB109 = test: as above; conditions: P. falciparum in erythrocytes, SYBR Green DNA, 72 h; series mostly up to 12.8 µM
In short: as §1

TAB165 = test: as above; conditions: P. falciparum in erythrocytes, SYBR Green DNA, 72 h; series mostly up to 12.8 µM
In short: as §1

[1] = molecular target: Mitogen-activated protein kinase 10 (Mus musculus) (UniProt Q61831); test: JNK3 AlphaScreen Assay (AID 530; active means well fitted curve in either direction with a large enough effect, not every such curve was filed as active;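 further: kinase came from lysate of stimulated human HepG2 cells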; further: potency means the concentration at half of the fitted maximal effect)
In short: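 JNK3 came from HepG2 lysates pre-activated with IL-1beta and TNF-alpha and phosphorylated biotinylated GST-cJun (1-79) at 10 uM ATP, pH 7.6, room temperature. Compounds were titrated. AlphaScreen signal used anti-phospho-cJun (Ser73) antibody.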

[2] = molecular target: Cytochrome P450 3A4 (Homo sapiens) (UniProt P08684); test: qHTS Assay for Activators of Cytochrome P450 3A4 (AID 885); further: nearly all actives have a fitted effect of over 65% in size
In short: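 Signal was normalized against complete inhibition by 57 uM ketoconazole. The reaction used 20nM CYP3A4 with 25uM Luciferin-PPXE, 10-min compound preincubation and a 60-min NADPH-supported step at RT.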

Chain of Cytochrome P450 3A4 (Homo sapiens) (P08684 whole entry, looked up): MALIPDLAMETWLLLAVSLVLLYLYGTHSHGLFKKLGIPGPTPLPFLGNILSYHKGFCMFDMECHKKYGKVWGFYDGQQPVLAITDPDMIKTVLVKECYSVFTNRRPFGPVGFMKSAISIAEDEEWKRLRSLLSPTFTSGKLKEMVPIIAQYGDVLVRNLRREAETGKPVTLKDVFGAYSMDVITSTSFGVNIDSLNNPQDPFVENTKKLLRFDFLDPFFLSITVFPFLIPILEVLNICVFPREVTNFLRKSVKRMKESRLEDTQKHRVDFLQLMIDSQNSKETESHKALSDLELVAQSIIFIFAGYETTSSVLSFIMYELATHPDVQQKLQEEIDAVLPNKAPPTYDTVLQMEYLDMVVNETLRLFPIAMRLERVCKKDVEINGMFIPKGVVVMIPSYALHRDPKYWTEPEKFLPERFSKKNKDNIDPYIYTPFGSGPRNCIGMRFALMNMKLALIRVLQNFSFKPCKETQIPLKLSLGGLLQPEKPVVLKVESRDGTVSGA

Structure (SMILES): C1CCN2C[C@@H]3C[C@@H](CN4CCCC[C@H]34)[C@H]2C1
- Potency (AA1029): inactive
- Potency (CP185): inactive
- Potency (CP192): inactive
- Potency (CP194): inactive
- Potency (CP211): inactive
- Potency (CP247): inactive
- Potency (CP256): inactive
- Potency (CP260): inactive
- Potency (CP265): inactive
- Potency (CP291): inactive
- Potency (CP297): inactive
- Potency (ICS): inactive
- Potency (P93_24): inactive
- Potency (P94_40): inactive
- Potency (PAD): inactive
- Potency (PC26): inactive
- Potency (TAB109): inactive
- Potency (TAB165): inactive

Structure (SMILES): COc1cc(N[C@@H](C)CCCN)c2ncccc2c1
- Potency [1]: inactive
- Potency [2]: inactive
- Potency (AA1029): 2510 nM (active)
- Potency (CP185): 2000 nM (active)
- Potency (CP192): 2560 nM (active)
- Potency (CP194): 3610 nM (active)
- Potency (CP211): 2280 nM (active)
- Potency (CP247): 3550 nM (active)
- Potency (CP256): 1260 nM (active)
- Potency (CP260): 1410 nM (active)
- Potency (CP265): 2000 nM (active)
- Potency (CP291): 1810 nM (active)
- Potency (CP297): 3610 nM (active)
- Potency (ICS): 708 nM (active)
- Potency (P93_24): 1000 nM (active)
- Potency (P94_40): 1410 nM (active)
- Potency (PAD): 891 nM (active)
- Potency (PC26): 2280 nM (active)
- Potency (TAB109): 1780 nM (active)
- Potency (TAB165): 891 nM (active)

Structure (SMILES): CC[C@](C)(CN(C)C)OC(=O)c1ccccc1
- Potency [1]: inactive
- Potency (AA1029): inactive
- Potency (CP185): inactive
- Potency (CP192): inactive
- Potency (CP194): inactive
- Potency (CP211): inactive
- Potency (CP247): inactive
- Potency (CP256): inactive
- Potency (CP260): inactive
- Potency (CP265): inactive
- Potency (CP291): inactive
- Potency (CP297): inactive
- Potency (ICS): inactive
- Potency (P94_40): inactive
- Potency (PAD): inactive
- Potency (PC26): inactive
- Potency (TAB109): inactive
- Potency (TAB165): inactive

Structure (SMILES): O=c1cc(-c2cccc(O)c2)oc2cc(O)ccc12
- Potency [2]: inactive

Structure (SMILES): CC(C)n1c(/C=C\[C@@H](O)C[C@@H](O)CC(=O)O)c(-c2ccc(F)cc2)c2ccccc21
- Potency [1]: inactive

Structure (SMILES): COC(=O)[C@@H]1[C@@H]2C[C@H]3c4[nH]c5cc(OC)ccc5c4CCN3C[C@@H]2C[C@H](OC(=O)c2cc(OC)c(OC)c(OC)c2)[C@H]1OC
- Potency [1]: inactive
- Potency [2]: inactive

Structure (SMILES): Clc1ccc([C@H](Cn2ccnc2)OCc2c(Cl)cccc2Cl)c(Cl)c1
- Potency (CP247): 3160 nM (active)
- Potency (CP265): 3160 nM (active)
- Potency (ICS): 1580 nM (active)
- Potency (P93_24): 794 nM (active)
- Potency (P94_40): 3160 nM (active)
- Potency (PAD): 3550 nM (active)
- Potency (PC26): 4550 nM (active)
- Potency (TAB109): 2820 nM (active)
- Potency (TAB165): 355 nM (active)

Structure (SMILES): CC1(C)S[C@@H]2[C@H](NC(=O)[C@@H](N)c3ccccc3)C(=O)N2[C@H]1C(=O)O[C@H]1OC(=O)c2ccccc21
- Potency [1]: inactive
- Potency [2]: inactive
- Potency (AA1029): inactive
- Potency (CP185): inactive
- Potency (CP192): inactive
- Potency (CP194): inactive
- Potency (CP211): inactive
- Potency (CP247): inactive
- Potency (CP256): inactive
- Potency (CP260): inactive
- Potency (CP265): inactive
- Potency (CP291): inactive
- Potency (CP297): inactive
- Potency (ICS): inactive
- Potency (P93_24): inactive
- Potency (P94_40): inactive
- Potency (PAD): inactive
- Potency (PC26): inactive
- Potency (TAB109): inactive
- Potency (TAB165): inactive

Structure (SMILES): CCN(CCCCOC(=O)c1ccc(OC)c(OC)c1)[C@@H](C)Cc1ccc(OC)cc1
- Potency [1]: inactive
- Potency (AA1029): inactive
- Potency (CP211): inactive
- Potency (CP247): inactive
- Potency (CP256): inactive
- Potency (CP291): inactive
- Potency (CP297): inactive
- Potency (P93_24): inactive
- Potency (PAD): inactive
- Potency (TAB165): inactive

Structure (SMILES): C[C@@H]1O[C@H](O[C@@H]2[C@H](C)O[C@H](O[C@@H]3[C@H](C)O[C@H](O[C@H]4CC[C@]5(C)[C@@H](CC[C@@H]6[C@H]5C[C@@H](O)[C@]5(C)[C@@H](C7=CC(=O)OC7)CC[C@]65O)C4)C[C@@H]3O)C[C@@H]2O)C[C@H](O)[C@@H]1O
- Potency [1]: inactive

Structure (SMILES): C[C@@](N)(C(=O)O)c1cccc(CC(=O)O)c1
- Potency [1]: inactive

Structure (SMILES): O=C(OC[C@@H](O)CO)c1ccccc1Nc1ccnc2cc(Cl)ccc12
- Potency [1]: inactive
- Potency (AA1029): inactive
- Potency (CP185): inactive
- Potency (CP192): inactive
- Potency (CP194): inactive
- Potency (CP211): inactive
- Potency (CP247): inactive
- Potency (CP260): inactive
- Potency (CP265): inactive
- Potency (CP291): inactive
- Potency (CP297): inactive
- Potency (P93_24): inactive
- Potency (P94_40): inactive
- Potency (PC26): inactive
- Potency (TAB109): inactive
- Potency (TAB165): inactive

Structure (SMILES): C=Cc1c(C)c2cc3nc(cc4[nH]c(cc5nc(cc1[nH]2)C(C)=C5CCC(=O)O)c(CCC(=O)OC)c4C)[C@@]1(C)C3=CC=C(C(=O)OC)[C@H]1C(=O)OC (tested in a mixture with another compound)
- Potency [1]: 316 nM [activator] (active)
- Potency [2]: inactive
- Potency (AA1029): 5010 nM (active)
- Potency (CP192): inactive
- Potency (CP194): inactive
- Potency (CP247): 10000 nM (active)
- Potency (CP260): 2510 nM (active)
- Potency (CP265): 10000 nM (active)
- Potency (CP291): inactive
- Potency (CP297): inactive
- Potency (ICS): 501 nM (active)
- Potency (P93_24): 8910 nM (active)
- Potency (P94_40): 3550 nM (active)
- Potency (PAD): 1410 nM (active)
- Potency (PC26): inactive
- Potency (TAB109): 5010 nM (active)
- Potency (TAB165): 6310 nM (active)
